Rows were chosen to be rich in hits. Some 1.1% of all compounds tested hit in one or more screens of this group.
BRCA1 expr act – activators of BRCA1 expression; AID 624202; 1.1% of 380,000 active; MCF7-BRCA1-FFLuc reporter, luminescence, 48 h; response scale: scaled: vehicle 0%, 10 µM genistein 100%; Potency, µM (top dose mostly 46.1 µM), without a hit: at the highest dose activation, usual class: activators; further: potency means the concentration at half of the fitted maximal effect; nearly all actives have a fitted effect of over 80% in size
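Luminescence from a BRCA1-driven firefly luciferase in MCF7 cells was read after 48 h compound exposure at 37 C. Data normalized against DMSO and a 10microM genistein activation control, then curve-fitted across the titration.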
p53 reactivator – mutant p53 re-activation in reporter cells. H1299 p53-A138V BP100-luciferase reporter, luminescence, 24 h. Potency, µM (series often up to 92.2 µM), inactives show top-dose activity change, positive = activation, hits mostly activators. 0.063% of 320,000 active; further: potency means the concentration at half of the fitted maximal effect; % of control where 0% means no effect; nearly all actives have a fitted effect of over 45% in size
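H1299 (p53-null), stable ts p53-A138V + BP100-Luc; 1000 cells/well, Opti-MEM/10% FBS; cpd 4 pt, 1:5; 24 h, 37 deg C, 5% CO2; detection reagent 10 min RT; luminescence.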
LDHA inh – inhibitors of human lactate dehydrogenase A; P00338; purified LDHA, NADH/diaphorase-resazurin fluorescence; hits give low values; activity change, % (values are at about 110 or 230 µM); 0.15% of 480,000 active; AID 1347041; in the data active means activity change below about -30%; inconclusive means mostly about -25% to -30%;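 further: plate controls were DMSO wells for no effect and wells without enzyme for full effect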
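Enzyme activity of human lactate dehydrogenase 5 (2 nM; 0.06 mM NADH, 0.2 mM pyruvate, 5 min, RT) is measured via a resazurin/diaphorase fluorescence readout of residual NADH.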
RGS4 inh – inhibitors of human regulator of G protein signaling 4; 0.039% of 390,000 active; AID 504845; Potency, µM (doses to about 114 µM), for the others: at the top dose activity change, negative = inhibition, actives largely listed as inhibitors; Transcreener GDP fluorescence polarization, RGS4-accelerated GTP hydrolysis; further: potency means the concentration at half of the fitted maximal effect; on the % scale 0 is the no-effect control and ±100 the full control effect; nearly all actives have a fitted effect of over 75% in size
Target sequence (P49798 whole entry, looked up): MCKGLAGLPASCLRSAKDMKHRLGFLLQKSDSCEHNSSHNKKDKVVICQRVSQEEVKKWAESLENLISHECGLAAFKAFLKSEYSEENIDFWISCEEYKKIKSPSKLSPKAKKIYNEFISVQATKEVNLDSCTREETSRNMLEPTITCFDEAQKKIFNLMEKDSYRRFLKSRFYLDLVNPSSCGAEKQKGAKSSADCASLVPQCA
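MLSMR compounds (23 nl, pin-transferred) preincubated 10 min at room temperature with a 500nM (2x) first reagent, then RGS4 at 900nM (2x) plus Transcreener GDP mix added; fluorescence polarization (620/688 nm) read before and after 90 min at 30 °C.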
PTHR1 agonist – PTHR1 (human) receptor agonism | HEK293 GP2 PTHR1 cells, GloSensor cAMP luminescence, 1 h | AID 743266 | 0.075% of 410,000 active | Potency, µM (highest dose often 115 µM), for inactives: at the top dose activation, hits mostly activators; further: potency means the concentration at half of the fitted maximal effect; nearly all actives have a fitted effect of over 55% in size
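HEK-293-derived GP2 cells expressing PTHR1 and a GloSensor cAMP reporter, 3,000/well, plated overnight, given luciferin plus IBMX (each 0.5 mM as added) for 1 h at 37 °C, then compound for 1 h at 37 °C. Luminescence was read after 15 min at room temperature.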
Numbers without * were called inactive; [ ] = remark or other dose. Unless noted, the call rests on the fitted dose curve; in most records, active means well fitted curve in the direction sought with a large enough effect; inconclusive means small, poorly fitted or top-dose-only effect, or another doubt; inactive means no such curve, though single readings can be large; an effect the other way counts as inactive or inconclusive.

How did CCCc1cc(C(=O)NCCc2ccccc2)no1 do in these assays?
BRCA1 expr act: 3.98µM*; p53 reactivator: inconclusive; LDHA inh: 0.3; RGS4 inh: -9.9%; PTHR1 agonist: -22.6%

Results for COc1cccc(NC(=O)NCCC2=CCCCC2)c1 ?
BRCA1 expr act: 5.01µM*; p53 reactivator: 7.9%; LDHA inh: -5.0; RGS4 inh: 2.1%; PTHR1 agonist: -37.5%

What do the screens show for `COC(=O)c1cccc(NC(=O)c2ccc(OC)c(Cl)c2)c1`?
BRCA1 expr act: 5.01µM*; p53 reactivator: -1.8%; LDHA inh: -6.0; RGS4 inh: -9.3%; PTHR1 agonist: inactive

Results for Cc1ccc(/C(N)=N/OC(=O)c2ccco2)cc1 ?
BRCA1 expr act: 0.1%; p53 reactivator: 17.8µM*; LDHA inh: 1.3; RGS4 inh: 12.3%; PTHR1 agonist: -39.8%

How did O=C(O)c1ccc(C=NN2CCCCCC2)cc1 do in these assays?
BRCA1 expr act: 104.4%; LDHA inh: 0.0; RGS4 inh: -20.4%; PTHR1 agonist: inactive

How did O=C(COC(=O)c1cc(F)c(F)cc1Cl)NC1CCCCCC1 do in these assays?
BRCA1 expr act: 0.6%; LDHA inh: -9.4; PTHR1 agonist: -35.4%

Results for O=C(CSc1nnc(NC2CC2)s1)Nc1ccc(Cl)cc1 ?
LDHA inh: 6.0

What do the screens show for `Fc1cccc(Cl)c1CSc1nnc(-c2c[nH]c3ccccc23)n1C1CC1`?
LDHA inh: 6.3

What do the screens show for `CCOc1cccc2cc(-c3nc(-c4ccccc4F)no3)c(=O)oc12`?
LDHA inh: -34.5*

Results for CCc1ccc2c(Cn3nc(C)c(C)c(C#N)c3=O)cc(=O)oc2c1 ?
LDHA inh: 9.6

How did CS(=O)(=O)OCCCOS(C)(=O)=O do in these assays?
LDHA inh: -0.4

Results for COc1ccc(NC(=O)NCCC2=CCCCC2)cc1 ?
BRCA1 expr act: inconclusive; p53 reactivator: 5.5%; LDHA inh: -5.0; RGS4 inh: -2.1%; PTHR1 agonist: -2.0%

How did COc1ccc(C(=O)CSc2nnc3ccccn23)cc1OC do in these assays?
BRCA1 expr act: 29.9%; p53 reactivator: 3.0%; LDHA inh: 0.7; RGS4 inh: -19.1%[56.9 µM]; PTHR1 agonist: inactive

How did CCN1CCN(c2cc(C)c3cc(NC(=O)c4ccccc4F)ccc3n2)CC1 do in these assays?
p53 reactivator: inconclusive; LDHA inh: 1.6; RGS4 inh: 12.6%; PTHR1 agonist: 10.8%

Results for COC(=O)N/N=C\C=C\c1ccc2c(c1)OCO2 ?
BRCA1 expr act: 4.47µM*; p53 reactivator: 1.7%; LDHA inh: -5.6; RGS4 inh: -9.0%; PTHR1 agonist: -7.7%[57.5 µM]

What do the screens show for `O=Cc1ccc(OCc2ccc3ccccc3c2)cc1`?
BRCA1 expr act: 4.47µM*; p53 reactivator: inconclusive; LDHA inh: -1.3; RGS4 inh: -9.1%; PTHR1 agonist: -13.2%

Results for O=C(Nc1cccc(-c2ccc(N3CCOCC3)nn2)c1)c1ccc(Cl)cc1 ?
BRCA1 expr act: 54.5%; p53 reactivator: 11.8%; LDHA inh: -5.1; RGS4 inh: 3.0%; PTHR1 agonist: -0.3%

What do the screens show for `CSCc1ccc(C(=O)NCc2ccc(C)cc2)cc1`?
BRCA1 expr act: 50.4%; p53 reactivator: 7.4%; LDHA inh: -4.3; RGS4 inh: -4.1%; PTHR1 agonist: inactive

How did CC1CCC(NC(=O)c2cc3c(s2)CCCC3)CC1 (configuration not stated) do in these assays?
BRCA1 expr act: 3.98µM*; p53 reactivator: inconclusive; LDHA inh: -7.0; RGS4 inh: -14.8%; PTHR1 agonist: -10.5%

How did Cn1c(=O)[nH]c(=O)c2c1nc(NCc1ccco1)n2Cc1ccccc1 do in these assays?
LDHA inh: 3.8

Results for O=C(Nc1ccccc1F)Nc1ccccc1F ?
BRCA1 expr act: 5.01µM*; p53 reactivator: 7.2%; LDHA inh: -1.2; RGS4 inh: -4.2%; PTHR1 agonist: -3.6%

Results for CC(C)N1CC(O)=C(c2nc3ccccc3[nH]2)C1=N ?
BRCA1 expr act: 8.91µM*; p53 reactivator: 10.6%; LDHA inh: 2.9; RGS4 inh: -10.7%; PTHR1 agonist: -3.6%[57.5 µM]

Results for Cc1cc(C)cc(C(=O)Nc2nc3ccccc3[nH]2)c1 ?
BRCA1 expr act: 7.94µM*; p53 reactivator: 23.9%; LDHA inh: 5.7; RGS4 inh: -24.4%; PTHR1 agonist: -0.5%

Bioassay records deposited in PubChem by National Center for Advancing Translational Sciences (NCATS).
